“And” between values parts separate entries of the source, which are not always exact repeats. Equal values may be shown once. The campaign covered roughly 400,000 compounds. About 5,500 (1.4%) were called active. Where a call stands in place of a potency, no number is given. Another 9% or so got no clear call; they are omitted. Calls follow the shape of the dose curve; as a rule, active = well fitted cell-killing curve with a large enough effect; inconclusive = small, poorly fitted or top-dose-only effect, or effect the other way; inactive = flat fitted curve, though single readings scatter. The full list was thinned out, with actives kept by preference.
Potency is read from the fitted curve at half-maximal effect.

This assay is described as follows: qHTS assay for MDR1-selective chemotherapeutics: Primary screen using the parental adenocarcinoma cell KB-3-1. Also: nearly all actives have a fitted effect of over 60% in size. The note with it: KB-3-1 viability, CellTiter-Glo ATP luminescence, 72 h; series mostly up to 46.1 µM. An outline of the steps:
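KB-3-1 parental drug-naive adenocarcinoma cells in DMEM/10% FBS, incubated 72 h at 37 C with pin-transferred compounds across a concentration series. Viability by CellTiter-Glo luminescence; concentration-response curves fitted after normalization.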
`CCN(CCCNC(=O)c1c(C)oc2ncn(CC(C)C)c(=O)c12)Cc1ccccc1`: the Potency result was “inactive”.
On to `CCc1ccccc1NC(=O)CSc1nc(C)c(C(=O)Nc2ccccc2)c(-c2ccc(Cl)cc2)c1C#N`, for which the Potency entry was “inactive”.
The figure for `CCN1/C(=C\c2ccc3ccccc3[n+]2CC)Sc2cc(C)ccc21` is 4.61 µM (active).
As to `O=C(CCc1ccccc1)NCc1ccc2c(c1)CCN2C(=O)c1ccccc1`, the Potency entry is “inactive”.
The entry for `CCCC(=O)Nc1cccc(NC(=S)NC(=O)C(C)Oc2ccc(Cl)cc2Cl)c1` (stereo not given) is “inactive”; for `Cc1cc2nc(NC(=O)c3ccc(S(=O)(=O)N4CCOCC4)cc3)sc2cc1C` it is “inactive”; for `C(=Nc1ccc(/C=C/c2ccnc3ccccc23)cc1)c1cc2c3c(c1)CCCN3CCC2` it is “inactive”.
`Cc1cccc(N2CCN(c3ccc(C(=O)O)cc3NC(=O)c3ccccc3F)CC2C)c1` (stereo not given): the Potency result was “inactive”.
`Cc1ccc(C)c(NC(=O)CSC2=Nc3ccccc3N=C(c3ccc(F)cc3)C2)c1`: the Potency result is “inactive”.
The figure for `O=c1cc(-c2ccccc2)[nH]c2cc(F)ccc12` is 1.64 µM (active).
The entry for `N#C/C=C/N1CCN(Cc2ccc3c(c2)OCO3)CC1` is “inactive”; for `NCCCNC(=S)NCCCN(Cc1ccc(Cl)cc1)c1ccc(Br)cn1` it is “inactive”.
As to `Cc1oc2ccc(O)c(CN3CCCCC3)c2c1C(=O)Nc1cccc(C(F)(F)F)c1`, the Potency entry was “inactive”.
The entry for `CCC(=O)N1CCc2cc(CNC(=O)Nc3ccccc3Cl)ccc21` is “inactive”; for `Cc1nc2ccc(S(=O)(=O)N(CC(=O)Nc3ccc(F)cc3)Cc3ccccc3)cc2s1` it is “inactive”; for `CCOC(=O)C1=C(CCc2ccccc2)NC(=O)NC1c1ccc2ccccc2c1` (stereo not given) it is 23.1 µM (active).
With `Cc1oc2ncn(CC(C)C)c(=O)c2c1C(=O)N1CCN(c2ccccc2F)CC1`, the Potency entry was “inactive”.
To `O=c1c2cc(Br)ccc2nc(-c2cccc(Cl)c2)n1O` belongs 9.2 µM (active); to `CN(C)C(=O)c1coc2nc3ccccc3nc12`, “inactive”; to `CCCCn1c(=N)c(S(=O)(=O)c2ccccc2)cc2c(=O)n3cccc(C)c3nc21`, “inactive”.
The figure for `Cc1ccc(Cn2c(C)c3cnn(CC(=O)NCc4ccccc4)c(=O)c3c2C)cc1` is 13 µM (active); for `CCC(=O)N1CCc2cc(Br)cc(S(=O)(=O)NCc3ccc(Cl)cc3)c21` it is “inactive”.
`CC(C)(C)NC(=O)CSc1nc(-c2ccc(F)cc2)cc(C(F)(F)F)n1`: the Potency result is “inactive”.
Take `COc1nc(N=C(N)N)nc2c(C)cccc12`: the Potency result was “inactive”.
To `NS(=O)(=O)c1ccc2nc(NC(=O)COc3ccccc3)sc2c1` belongs “inactive”; to `CC(O)(c1cccc(F)c1)c1nc(-c2ccc3c(c2)OCO3)cs1` (stereo not given), “inactive”.
To `Cc1cccc(-n2ccnc2SCC(=O)Nc2cccc3ccccc23)c1C` belongs “inactive”; to `COC(=O)C(C)Oc1ccc2c(-c3cccc([N+](=O)[O-])c3)cc(=O)oc2c1` (stereo not given), “inactive”; to `CCCCCCCCn1c2c(c(=N)c3c1CCC3)CCCC2`, 0.411 µM (active).
With `Cc1ccsc1C1C(C#N)=C(N)OC2=C1C(=O)CC(C)C2` (stereo not given), the Potency entry was “inactive”.
On to `CC(C)C1N=C2c3ccccc3N=C(SCC(=O)c3ccc(O)c(O)c3)N2C1=O` (stereo not given), for which the Potency was 23.1 µM (active).
`O=C(Nc1ccccc1Cl)N1CCC(CN2CCCCC2)CC1`: the Potency entry is “inactive”.
Regarding `CN(C)c1ccc(/C=c2\[nH]c(=O)/c(=C/c3ccc(N(C)C)cc3)[nH]c2=O)cc1`, the Potency result is “inactive”.
For `NC(N)=Nc1nc2ccc(Br)cc2c(=O)[nH]1`, the Potency entry was “inactive”.
With `COc1ccc(CNc2nc(-c3ccc(Cl)cc3)nn2C(=O)c2ccccc2)cc1`, the Potency result was “inactive”.
Consider `COc1cc(C2c3cc4c(cc3C(O)C3COC(=O)C23)OCO4)cc(OC)c1OC` (stereo not given), for which the Potency was 146 nM (active) and 164 nM (active).
To `Cc1ccc(C)c(N2CCN(C(=O)Cc3c(C(=O)O)c(C)cn3C)CC2)c1` belongs “inactive”.
With `CC(C)c1nnc(NC(=O)COC(=O)/C=C/c2ccc([N+](=O)[O-])cc2)s1`, the Potency entry is “inactive”.
Turning to `COc1ccccc1CNC(=O)CCCCn1c(=O)c2ccccc2n(CC(=O)Nc2cc(Cl)ccc2C)c1=O`, the Potency entry is “inactive”.
On to `O=C(CN1c2ccccc2S(=O)(=O)c2ccccc21)Nc1cccc(C(F)(F)F)c1`, for which the Potency result was “inactive”.
The entry for `COc1ccc(-c2nc3ccccc3o2)cc1NC(=O)c1cc([N+](=O)[O-])ccc1N1CCOCC1` is “inactive”; for `COc1cccc2sc(N(CCCN(C)C)C(=O)CCS(=O)(=O)c3ccccc3)nc12` it is 18.4 µM (active); for `CN(C)c1ccc(C=Nc2ccc(/C=C/c3ccnc4ccccc34)cc2)cc1` it is “inactive”.
In the case of `COc1ccc(/C=C2\N=C3CCCN3C2=O)cc1`, the Potency result was “inactive”.
On to `CCN(CC)c1ccc(NS(=O)(=O)c2cc(-c3cc(C)no3)ccc2C)c(C)c1`, for which the Potency entry is “inactive”.
As to `O=c1c2cccnc2n(Cc2cccc(F)c2)c(=O)n1Cc1ccccc1Cl`, the Potency result is “inactive”.
To `CCCc1nc2sc3c(c2c(=O)n1NC(=O)CCCl)CCCC3` belongs 23.1 µM (active).
The entry for `CC1CC(C)CN(C/C=C/c2ccccc2[N+](=O)[O-])C1` (stereo not given) is “inactive”.
To `CN(C(=O)c1cccc(OC2CCN(S(=O)(=O)N(C)C)CC2)c1)C1CCOC1` (stereo not given) belongs “inactive”; to `O=S(=O)(NC1CC1)c1ccc(Cl)cc1`, “inactive”.
As to `Cc1cccc(CN2Cc3cccc4c3[C@H](C=CC4)CC2=S)c1`, the Potency entry is “inactive”.
To `COc1ccc(-c2cccc(NS(=O)(=O)c3cc(C)c(OC)c(C)c3C)c2)nn1` belongs 3.66 µM (active); to `N#Cc1ccc[n+](CC(=O)c2ccc(F)cc2)c1`, “inactive”.
To `COc1ccc(-c2cc(C(F)(F)F)nc(SCC(=O)N(C)Cc3ccccc3)n2)cc1OC` belongs “inactive”; to `O=C(NCc1ccccc1Cl)C1=Cc2cc(Br)ccc2OC1`, “inactive”; to `Cc1cccn2c(=O)c3cc(C(=O)NC(C)c4ccccc4)c(=N)n(CCCO)c3nc12` (stereo not given), “inactive”.
To `CCOC(=O)c1c(-c2cccc(C)c2)csc1NC(=O)c1c(-c2ccccc2)noc1C` belongs 5.17 µM (active); to `O=C(Nc1ccc2nc(SCC(=O)N3CCc4ccccc43)sc2c1)c1ccccc1F`, “inactive”; to `CCOc1cc(-c2nnc(SCC(=O)NC3CCCC3)nc2-c2ccc(OC)c(OCC)c2)ccc1OC`, “inactive”.
On to `COc1cc(NC(=O)c2nn(-c3ccc(C)cc3)c(=O)c3c2c2ccccc2n3C)cc(OC)c1OC`, for which the Potency result is “inactive”.
With `COc1ccc2c(c1)c(N1CCCC1=O)c(C(=O)Nc1ccccc1C(F)(F)F)n2C`, the Potency entry was “inactive”.
To `O=C(NCC(c1ccco1)S(=O)(=O)c1cccs1)c1ccc(F)cc1` (stereo not given) belongs “inactive”; to `O=C(NCCCN1CCOCC1)c1cn(-c2ccccc2)nc1-c1ccc(F)cc1`, “inactive”.
Take `COc1cccc(CNC(=O)Cc2csc3nc(-c4ccccc4)cn23)c1`: the Potency entry was “inactive”.
Turning to `CN(C)c1ccc(/C=C/C(=O)c2ccc(O)cc2)cc1[N+](=O)[O-]`, the Potency was 20.6 µM (active).
To `CC1CN(C(=O)N2CCC(C(=O)NCc3cccs3)CC2)c2ccccc2O1` (stereo not given) belongs “inactive”; to `CC(=O)c1c(C)[nH]c(C(=O)COC(=O)CCOc2ccc(C)cc2)c1C`, “inactive”; to `Cc1ccc(-c2ccc(CN3C(C)C(=O)N(Cc4cn(CCC5OCCCO5)nn4)CCS3(=O)=O)cc2)cc1` (stereo not given), “inactive”.
The entry for `Cc1c(C(=O)Nc2ccccc2)sc2nc3n(c(=O)c12)CCCCC3` is “inactive”.
The entry for `Fc1ccc2nc(-c3ccccc3)nc(SCc3nnc(-c4ccccc4)o3)c2c1` is “inactive”; for `O=[N+]([O-])c1cc(Br)c(O)c(/C=N/Nc2nc3ccccc3s2)c1` it is 23.1 µM (active); for `CC1=Nc2cc(C(=O)N3CCC(C)CC3)ccc2Sc2ccc(Cl)cc21` it is “inactive”.
As for `CC(C)Sc1oc(-c2cccs2)nc1S(=O)(=O)c1ccc(Cl)cc1`, the Potency result was “inactive”.
To `COc1ccccc1C(=O)Nc1ccc(C)c(S(=O)(=O)N2CCCCC2)c1` belongs “inactive”.
As to `Cc1cc(C)nc(-n2nc(C)cc2NC(=O)c2ccc(F)cc2F)n1`, the Potency result was “inactive”.
To `CCOc1ccc(NC(=O)Cn2cc(C(=O)c3ccc(C)cc3)c(=O)c3cc4c(cc32)OCCO4)cc1` belongs “inactive”; to `Cc1ccc(C)c(OCC(=O)Nc2sc3c(c2C#N)CCCC3)c1C`, “inactive”.
As for `Cc1cccc(NC(=O)c2nc(S(=O)(=O)Cc3ccccc3)ncc2Cl)c1`, the Potency is 5.8 µM (active).
`CC(=O)Nc1ccc(NC(=O)CSc2nnc3c4cc(Br)ccc4n(C)c3n2)cc1`: the Potency entry is “inactive”.
To `C/C(=N\NC(=O)c1ccoc1C)c1ccccc1O` belongs 14.6 µM (active).
As to `COC(=O)C1(C)NC(c2ccc(C)cc2)C2C(=O)N(c3ccc(F)cc3)C(=O)C21` (stereo not given), the Potency result is “inactive”.
As to `O=C(NCc1ccc2c(c1)CCN2C(=O)c1ccccc1)c1ccccc1`, the Potency entry is “inactive”.
To `COCCn1nnnc1C(c1cc2ccc(OC)cc2[nH]c1=O)N1CCc2ccccc2C1` (stereo not given) belongs “inactive”.
`COc1ccc(/C=C(\C#N)c2c[nH]c3ccccc23)cc1`: the Potency is 1.64 µM (active).
To `COc1ccccc1CNS(=O)(=O)c1cc(Br)cc2c1N(C(C)=O)C(C)C2` (stereo not given) belongs “inactive”; to `CN(Cc1ccccc1)c1ccc(/C=C/c2ccnc3ccccc23)cc1`, “inactive”.
`COc1ccc(C(C#N)=C2C=CC(=NO)c3ccccc32)cc1`: the Potency was 0.82 µM (active).
For the compound `COc1ccc(CN2CCOC2=O)cc1OC`, the Potency result is “inactive”.
Take `Cn1c(-c2ccc(C(=O)c3ccccc3)s2)nc2ccccc21`: the Potency result was “inactive”.
As to `COc1cc(OC)cc(C(=O)N[C@H](C(=O)OCC(=O)NC(C)c2ccccc2)C(C)C)c1` (stereo not given in full), the Potency entry is “inactive”.
For the compound `COc1ccc(CCNC(=O)c2ccc(-n3c(C)cc4c3CCCC4)cc2)cc1OC`, the Potency entry was “inactive”.
To `Cc1ccccc1-c1nc2cc(NC(=O)c3cccc(OCCC(C)C)c3)ccc2o1` belongs “inactive”; to `CCOC(=O)c1cc2occc2n1CC(=O)NC1CCC(C)CC1` (stereo not given), “inactive”; to `Cc1ccc2nc(-c3ccco3)c(Cc3cccc(Cl)c3)n2c1`, “inactive”.
As to `COc1ccccc1CNC(=O)C(Cc1ccccc1)NS(=O)(=O)c1ccc2c(c1)oc(=O)n2C` (stereo not given), the Potency result was “inactive”.
As to `COC(=O)c1scc(-c2ccc(C)cc2)c1S(=O)(=O)Nc1cc(Cl)c(OC)cc1OC`, the Potency entry was “inactive”.
In the case of `COc1ccccc1NS(=O)(=O)c1ccc(C(=O)N2CCN(c3ccccc3O)CC2)cc1`, the Potency result was “inactive”.
On to `Cn1nc(C(F)(F)F)c(C(=O)Nc2cccc(C(F)(F)F)c2)c1SCc1ccc(Cl)cc1`, for which the Potency was 16.4 µM (active).
The entry for `CC(NC(=O)CSc1nc2c(cc1C#N)CN(C)CC2)c1ccccc1` (stereo not given) is “inactive”; for `Cc1ccc(CNC(=O)c2cc(-c3ccccc3C)n(CC3CC(c4cccc([N+](=O)[O-])c4)=NO3)n2)cc1` (stereo not given) it is “inactive”.

Values taken from PubChem BioAssay AID1347075 (National Center for Advancing Translational Sciences (NCATS), 2019).
